From PubChem BioAssay
Wnt bcat act: Wnt/beta-catenin pathway activation; Wnt/beta-catenin reporter cell assay, activator, plate reader; activation, % at 9.35 µM; 1.2% of 300,000 active; AID 743398; in the data active = activation above about 30%, passing the limit was not always enough; inconclusive = no clear call, values can overlap the other calls
C2C12 statin: suppressors of simvastatin-induced myotoxicity in C2C12 myotubes; 0.78% of 330,000 active; AID 602340; rescue of ATP level, % at 7.49 µM; ATP luminescence, 48 h; scaled: DMSO 0, geranylgeraniol control 100;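 active = mean ATP rescue above about 67%, or every replicate alone reaching that limit, limit read from the data, passing the limit was not always enough; inconclusive = no clear call, values can overlap the other calls; inactive = mean under the limit and some replicate under it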;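 also: myotubes were challenged with 10 µM simvastatin during compound exposure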
MITF TRPM1 HTS: MITF TRPM1 promoter activation in melanoma cells. SK-MEL-5 TRPM1-promoter luciferase, 24 h; % of positive control, neutral wells = 0. 0.75% of 300,000 active. activation, % at 12.5 µM. AID 588334;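 active = mean activation of at least 80% with every replicate also reaching 80%; inconclusive = mean reaches 80% but some replicate falls short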
esBAF inh: blocks esBAF chromatin remodeling in mouse ES cells; Bmi1-luciferase knock-in reporter, 24 h; 100% = twice the neutral-well signal; AID 602393; reporter increase, % at 12.5 µM; 2% of 350,000 active; in the data active = activation above about 40%; inconclusive = no clear call, values can overlap the other calls;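 also: a rise in the Bmi1 reporter signal indicates esBAF inhibition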
FXN GAA850 act: activators of GAA850 frataxin (FXN) promoter; HEK293 lucGAA850 FXN promoter luciferase reporter, 24 h; percent of 10 µM SAHA response; activation, % at 6 µM; 0.56% of 360,000 active;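 active = activation above the average of all compounds screened plus 3 SD, cutoff fixed separately per campaign, cut at about 7.5% in these data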
GAA30 FXN cntr: activates GAA30 frataxin promoter, counter-screen for GAA850 activators; shares compounds with FXN GAA850 act; HEK293 lucGAA30 FXN promoter luciferase, 24 h; DMSO = 0%, 5 µM ipriflavone = 100%; activation, % at 6 µM; 66% of 1,900 active; AID 588350;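 active = mean activation above the mean of solvent-only control wells plus 3 SD, cut at about 22% in these data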;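 also: counterscreen of GAA850 promoter hits where activity marks nonselective or luminescence artifacts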
FXN GAA850 conf: confirmation of GAA850 frataxin (FXN) promoter activators. shares compounds with FXN GAA850 act. HEK293 lucGAA850 FXN promoter luciferase reporter, 24 h; 100% = activation by SAHA. activation, % at 6 µM. 86% of 1,900 active. AID 588351;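 active = mean activation above a set limit taken from the primary screen, cut at about 8% in these data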
Numbers stand for hits; – = inactive; ? = inconclusive; · = no result given. Compounds with a hit are over-represented: about 3.3% of the library has one in this group of screens.

SMILES	Wnt bcat act	C2C12 statin	MITF TRPM1 HTS	esBAF inh	FXN GAA850 act	GAA30 FXN cntr	FXN GAA850 conf
CN(C)C(=O)C[C@H]1CC[C@H]2[C@@H](COC[C@H](O)CN2Cc2ccc(C(F)(F)F)cc2)O1	·	–	·	–	·	·	·
Oc1ccc(-c2csc(-c3c[nH]c4ccccc34)n2)c(O)c1	·	·	–	·	8.1	88	41
COc1ccc2oc(=O)c(-c3csc(Nc4ccc(O)cc4)n3)cc2c1	–	·	–	·	18.6	79.2	24.2
CCCC(=O)Nc1ccc(-c2nc3cc(C)c(C)cc3o2)cc1	·	–	–	–	9.8	108	48
COc1ccc(S(=O)(=O)Nc2ccc3c(c2)C(=O)N([C@@H](C)CO)C[C@@H](C)[C@@H](CN(C)C(=O)NC(C)C)O3)cc1	·	·	·	–	·	·	·
Cc1ccc(/C=N\Nc2cn[nH]c(=O)c2Cl)cc1	–	–	–	53	11	104	32
CCOC(=O)CNc1c(-c2ccc(OC)cc2)nc2ccc(Cl)cn12	·	–	–	?	8.0	92	25
O=C1CCCN1CCCNc1ncnc2c1cnn2-c1ccc(Cl)cc1	–	–	–	42.4	14.8	75.7	32.8
COc1ccccc1Nc1nc2ccccc2n2cnnc12	–	–	–	–	–	·	·
C[C@@H]1CN([C@H](C)CO)C(=O)c2cccc(NC(=O)CCCCCC(=O)Nc3ccccc3N)c2O[C@H]1CN(C)Cc1ccc(-c2ccccc2)cc1	·	·	·	–	·	·	·
Cc1ccc(C(=O)Nc2cccc(-c3ccc(N4CCOCC4)nn3)c2)cc1C	–	·	–	·	–	·	·
CCc1ccc(NC(=O)CCn2nc(C)c(S(=O)(=O)N3CCCCC3)c2C)cc1	–	–	–	–	7.6	–	8.6
COc1ccc(NC(=O)N(C)C[C@H]2OCCCC[C@H](C)Oc3ccc(NS(=O)(=O)c4ccc(Cl)cc4)cc3C(=O)N([C@@H](C)CO)C[C@@H]2C)cc1	·	·	·	–	·	·	·
CNCc1c(OCc2ccc(F)cc2)ccc2ccccc12	–	–	–	–	–	·	·
O=S(=O)(NCC(Nc1ccc(Cl)cc1)c1ccccc1)c1ccc(Cl)cc1 (stereo not given)	–	–	–	–	8.5	–	10.0
COc1cc(O)c2c(=O)c3c(O[C@H]4O[C@@H](CO)[C@H](O)[C@@H](O)[C@@H]4O)ccc(O)c3oc2c1	–	–	–	–	–	·	·
O=C(Nc1ccc(S(=O)(=O)N2CCCC2)cc1)c1cccc(OC(F)F)c1	–	–	–	–	–	·	·
O=C(Cc1sc(-c2ccccc2)nc1-c1ccccc1)Nc1ccccc1	·	–	–	–	–	·	·
NC[C@H](O)c1ccc(O)c(O)c1	–	–	–	–	7.6	–	–
CC1=CN2C(=N)/C(=C/c3ccc([N+](=O)[O-])o3)C(=O)N=C2S1	–	·	–	·	12	–	–
CCn1c(O)c(/C=C2\C=Nc3ccccc32)sc1=Nc1ccccc1	–	–	–	67.1	12.7	60.0	27.1
COc1cc(CNc2ccc3[nH]c(=O)[nH]c3c2)ccc1OCc1ccc(C)cc1	44	–	–	55	9.0	74	30
COc1ccc(-c2nc(CCl)cs2)cc1OC	–	–	–	–	–	·	·
CCOC(=O)c1sc(N/N=C/c2ccccc2)nc1C	·	·	–	·	7.6	134.2	39.9
O=C(NC(=S)Nc1ccc(N2CCCC2)cc1)c1ccccc1[N+](=O)[O-]	–	–	–	–	8.8	53.1	13.2
SMILES	Wnt bcat act	C2C12 statin	MITF TRPM1 HTS	esBAF inh	FXN GAA850 act	GAA30 FXN cntr	FXN GAA850 conf
CO[C@@H]1CN(C)C(=O)c2cc(NC(=O)c3cc(C)on3)ccc2OC[C@@H](C)N(CC2CC2)C[C@H]1C	·	–	·	–	·	·	·
CCOC(=O)c1c(NC(=S)Nc2ccc(Cl)cc2)sc(C)c1C	·	–	–	–	–	·	·
COc1cccc(NC(=O)c2cccc(C(=O)Nc3cccc(OC)c3)c2)c1	–	–	·	–	–	·	·
Nc1cc2c(cc1Cl)-c1ccc([N+](=O)[O-])cc1C2=NO	–	–	–	–	9.5	75	40
Cn1cc(C2=C(c3ccc(Cl)cc3Cl)C(=O)NC2=O)c2ccccc21	–	–	–	–	11.7	–	9.2
Cn1ncc2c1ncn1nc(CCc3ccccc3)nc21	–	–	–	–	9.1	106	29
c1cnc2c(SCc3ccc(-c4nnco4)cc3)cccc2c1	·	–	–	–	8.4	74	27
COC(=O)c1c(NC(=O)CN2CCC3(O)CCCCC3C2c2ccccc2OC)sc(C)c1C (stereo not given)	–	·	–	·	–	·	·
C[C@H](CO)N1C[C@H](C)[C@H](CN(C)C(=O)C2CCCCC2)Oc2ncc(C#Cc3ccccc3F)cc2C1=O	·	–	·	–	·	·	·
Cc1cccc(CSc2cccc3cccnc23)c1	·	–	·	–	25	–	–
Cc1ccc(N(CC(O)Cn2c3ccccc3c3ccccc32)S(C)(=O)=O)cc1 (stereo not given)	–	–	–	–	–	·	·
COc1ccccc1NC(=O)N[C@@H]1CC[C@H](CCn2cc(-c3ccccc3)nn2)O[C@H]1CO	·	–	·	–	·	·	·
CCCSc1nnc(-c2ccccc2N)c(=O)[nH]1	·	–	–	–	11	90	28
OCC1OC(n2cnc3c(NC4CCCC4)ncnc32)C(O)C1O (stereo not given)	–	–	–	–	12	39	20
C[C@H](CO)N1C[C@H](C)[C@H](CN(C)C(=O)Cc2ccccn2)Oc2ncc(C#CC3CCCCC3)cc2C1=O	·	–	·	–	·	·	·
CCCC(=O)Nc1ccc2c(c1)OC[C@H](C)N(C(=O)CN(C)C)C[C@@H](C)[C@H](OC)CN(C)C2=O	·	–	·	–	·	·	·
COc1ccc(C2=Nn3c(nnc3-c3ccco3)SC2)cc1OC	–	·	·	–	10.5	36.8	19.6
O=C(O)c1ccc(N/N=C/c2ccc(-c3cccc(Cl)c3)o2)cc1	–	–	–	?	11.1	112.3	42.4
COc1ccc(NC(=O)Nc2ccc3c(c2)[C@@H]2C[C@@H](CC(=O)NCCc4ccccc4)O[C@@H](CO)[C@@H]2O3)cc1	·	–	·	–	·	·	·
Nc1ccc2nc(-c3ccccc3)c(-c3ccccc3)nc2c1	–	–	–	–	14	–	11
CC(=O)N(C)C[C@H]1[C@H](c2ccc(C3=CCCC3)cc2)[C@H](CO)N1CC1CC1	·	–	·	–	·	·	·
C[C@@H]1CCCCO[C@H](CN(C)S(=O)(=O)c2ccc(F)cc2)[C@@H](C)CN([C@@H](C)CO)C(=O)c2cc(NC(=O)Nc3cccc4ccccc34)ccc2O1	·	–	·	–	·	·	·
O=C(/C=C/Nc1ccc(F)cc1)c1ccco1	·	–	–	–	–	·	·
Nc1ccc(-c2nc3ccccc3[nH]2)cc1	?	–	–	–	–	·	·
